Assay results published in the supplement of paper PMC4022240.
± gives the standard deviation.

Tests used:
Experiment in all cases: peptide microarray binding signal (635 nm), min-max normalized on array (fraction of array maximum); higher = stronger binding
Conditions in all cases: peptide region: Unmod H1 variant
[1] = molecular target: T1, HaloTag-ATRX ADD domain (163-292)
T1 chain: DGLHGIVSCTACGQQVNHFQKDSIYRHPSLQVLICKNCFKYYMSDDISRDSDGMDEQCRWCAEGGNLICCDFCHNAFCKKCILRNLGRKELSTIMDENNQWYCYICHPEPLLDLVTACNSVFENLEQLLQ
How it was run: (§1)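 Triplicate spots of histone 13-mer peptide–cellulose conjugates with a Cy3 tracer were printed on nitrocellulose and probed for 1 h at 4°C with biotin-labelled HaloTag reader fusions (10 nM to 1 μM) plus streptavidin-Alexa Fluor 647 or rabbit histone antibodies (1:10,000 to 1:2,000) plus anti-rabbit Alexa 647. An Axon GenePix 4000B read the 635 nm channel. Binding signal is the spot-triplicate mean intensity after min-max scaling within each library.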

[2] = molecular target: HaloTag-ING2 PHD (mouse Ing2 200-280)
How it was run: as §1

[3] = molecular target: anti-H3K4me3 antibody ab8580
How it was run: as §1

[4] = molecular target: anti-H3K9me3 antibody ab8898
How it was run: as §1

[5] = binder concentration: 1:2,000 dilution
[6] = binder concentration: 1:10,000 dilution

ALAAAGYDVEKNN [Unmod H1 variant A L A A A G Y D V E K N N]
peptide microarray binding signal ([1]; binder concentration: 50 nM): 0.021 ± 0.00023 | peptide microarray binding signal ([1]; binder concentration: 500 nM): 0.0215 ± 0.001 | peptide microarray binding signal ([2]; binder concentration: 10 nM): 0.00991 ± 0.00043 | peptide microarray binding signal ([2]; binder concentration: 100 nM): 0.0252 ± 0.0029 | peptide microarray binding signal [3, 5]: 0.0067 ± 0.0027 | peptide microarray binding signal [3, 6]: 0.00702 ± 0.00034 | peptide microarray binding signal [4, 5]: 0.00281 ± 0.0003 | peptide microarray binding signal [4, 6]: 0.00357 ± 0.00017

TKTKATGASKKLK [Unmod H1 variant T K T K A T G A S K K L K]
peptide microarray binding signal ([1]; binder concentration: 50 nM): 0.032 ± 0.02 | peptide microarray binding signal ([1]; binder concentration: 500 nM): 0.0136 ± 0.00069 | peptide microarray binding signal ([2]; binder concentration: 10 nM): 0.00257 ± 9.1e-05 | peptide microarray binding signal ([2]; binder concentration: 100 nM): 0.00829 ± 0.00095 | peptide microarray binding signal [3, 5]: 0.000642 ± 2.2e-05 | peptide microarray binding signal [3, 6]: 0.001027 ± 1e-05 | peptide microarray binding signal [4, 5]: 0.000181 | peptide microarray binding signal [4, 6]: 0.000519 ± 5.6e-06

TKPGASKVATKTK [Unmod H1 variant T K P G A S K V A T K T K]
peptide microarray binding signal ([1]; binder concentration: 50 nM): 0.0164 ± 0.00041 | peptide microarray binding signal ([1]; binder concentration: 500 nM): 0.0137 ± 0.0012 | peptide microarray binding signal ([2]; binder concentration: 10 nM): 0.00215 ± 5e-05 | peptide microarray binding signal ([2]; binder concentration: 100 nM): 0.00694 ± 0.00026 | peptide microarray binding signal [3, 5]: 0.00117 ± 0.00015 | peptide microarray binding signal [3, 6]: 0.00097 ± 9.9e-06 | peptide microarray binding signal [4, 5]: 0.000302 ± 6.2e-06 | peptide microarray binding signal [4, 6]: 0.000692 ± 7.3e-06

GVSLAALKKALAA [Unmod H1 variant G V S L A A L K K A L A A]
peptide microarray binding signal ([1]; binder concentration: 50 nM): 0.0641 ± 0.057 | peptide microarray binding signal ([1]; binder concentration: 500 nM): 0.0257 ± 0.0036 | peptide microarray binding signal ([2]; binder concentration: 10 nM): 0.00621 ± 0.00023 | peptide microarray binding signal ([2]; binder concentration: 100 nM): 0.0162 ± 0.0004 | peptide microarray binding signal [3, 5]: 0.00157 ± 0.00018 | peptide microarray binding signal [3, 6]: 0.00262 | peptide microarray binding signal [4, 5]: 0.00131 ± 4.4e-05 | peptide microarray binding signal [4, 6]: 0.00161 ± 3.1e-05

GAAKRKASGPPVS [Unmod H1 variant G A A K R K A S G P P V S]
peptide microarray binding signal ([1]; binder concentration: 50 nM): 0.0168 ± 0.00018 | peptide microarray binding signal ([1]; binder concentration: 500 nM): 0.00757 ± 0.00056 | peptide microarray binding signal ([2]; binder concentration: 10 nM): 0.00245 ± 5e-05 | peptide microarray binding signal ([2]; binder concentration: 100 nM): 0.00822 ± 0.00024 | peptide microarray binding signal [3, 5]: 0.000793 ± 1.2e-05 | peptide microarray binding signal [3, 6]: 0.000799 ± 8.3e-06 | peptide microarray binding signal [4, 5]: 0.000211 ± 4.5e-06 | peptide microarray binding signal [4, 6]: 0.000634

AVAASKERSGVSL [Unmod H1 variant A V A A S K E R S G V S L]
peptide microarray binding signal ([1]; binder concentration: 50 nM): 0.0286 ± 0.0016 | peptide microarray binding signal ([1]; binder concentration: 500 nM): 0.0273 ± 0.0012 | peptide microarray binding signal ([2]; binder concentration: 10 nM): 0.011 ± 0.00034 | peptide microarray binding signal ([2]; binder concentration: 100 nM): 0.0228 ± 0.00053 | peptide microarray binding signal [3, 5]: 0.00236 ± 0.00025 | peptide microarray binding signal [3, 6]: 0.00479 ± 0.00028 | peptide microarray binding signal [4, 5]: 0.00335 ± 9.4e-05 | peptide microarray binding signal [4, 6]: 0.002825 ± 2.4e-05

SETAPAAPAAPAP [Unmod H1 variant S E T A P A A P A A P A P]
peptide microarray binding signal ([1]; binder concentration: 50 nM): 0.0194 ± 0.0011 | peptide microarray binding signal ([1]; binder concentration: 500 nM): 0.00995 ± 0.00098 | peptide microarray binding signal ([2]; binder concentration: 10 nM): 0.00394 ± 0.0003 | peptide microarray binding signal ([2]; binder concentration: 100 nM): 0.00418 ± 0.00041 | peptide microarray binding signal [3, 5]: 0.00274 ± 0.001 | peptide microarray binding signal [3, 6]: 0.00337 ± 0.00036 | peptide microarray binding signal [4, 5]: 0.00159 ± 8.6e-05 | peptide microarray binding signal [4, 6]: 0.00167 ± 2.8e-05

APAPAEKTPVKKK [Unmod H1 variant A P A P A E K T P V K K K]
peptide microarray binding signal ([1]; binder concentration: 50 nM): 0.021 ± 0.0011 | peptide microarray binding signal ([1]; binder concentration: 500 nM): 0.0189 ± 0.00097 | peptide microarray binding signal ([2]; binder concentration: 10 nM): 0.00466 ± 0.00027 | peptide microarray binding signal ([2]; binder concentration: 100 nM): 0.012 ± 0.00083 | peptide microarray binding signal [3, 5]: 0.00136 ± 0.00038 | peptide microarray binding signal [3, 6]: 0.00223 ± 7.3e-05 | peptide microarray binding signal [4, 5]: 0.000906 ± 4.5e-05 | peptide microarray binding signal [4, 6]: 0.00098

KSPAKAKAVKPKA [Unmod H1 variant K S P A K A K A V K P K A]
peptide microarray binding signal ([1]; binder concentration: 50 nM): 0.0194 ± 0.0034 | peptide microarray binding signal ([1]; binder concentration: 500 nM): 0.00619 ± 0.00021 | peptide microarray binding signal ([2]; binder concentration: 10 nM): 0.00167 ± 3.4e-05 | peptide microarray binding signal ([2]; binder concentration: 100 nM): 0.0159 ± 0.014 | peptide microarray binding signal [3, 5]: 0.000283 | peptide microarray binding signal [3, 6]: 0.000571 ± 1.1e-05 | peptide microarray binding signal [4, 5]: 0.000196 ± 2.1e-06 | peptide microarray binding signal [4, 6]: 0.000577 ± 6.2e-06

KTAKPKKAAPKKK [Unmod H1 variant K T A K P K K A A P K K K]
peptide microarray binding signal ([1]; binder concentration: 50 nM): 0.01737 ± 0.0001 | peptide microarray binding signal ([1]; binder concentration: 500 nM): 0.00729 ± 0.00021 | peptide microarray binding signal ([2]; binder concentration: 10 nM): 0.00203 ± 5.4e-05 | peptide microarray binding signal ([2]; binder concentration: 100 nM): 0.00532 ± 0.00022 | peptide microarray binding signal [3, 5]: 0.000755 ± 3e-05 | peptide microarray binding signal [3, 6]: 0.000913 ± 1.6e-05 | peptide microarray binding signal [4, 5]: 0.000121 ± 1.3e-06 | peptide microarray binding signal [4, 6]: 0.000577 ± 6.2e-06
